Experimental data as given in ChEMBL document CHEMBL3433997, “St. Jude Leishmania screening dataset” (2016).

Molecular target: Glucose transporter (Leishmania mexicana) (UniProt O61059)
Experiment: ST_JUDE_LEISH: Cytotoxicity at 2uM final concentration against transgenic Leishmania Mexicana promastigotes LmGT2 that are glucose transport deficient and complemented with the L. Mexicana glucose transporter 2. Activity is measured by DNA content using SYBR green in vitro
Assay type: functional

Structure (SMILES) | inhibition [%]
Nc1cccc(CNCc2ccc(-c3cccc(-c4nc5cc(F)ccc5[nH]4)c3)cc2)c1 | -1.93
OCC1CCN(Cc2cccc(C#Cc3cc4ncnc(Nc5ccc(OCc6cccc(F)c6)c(Cl)c5)c4s3)n2)CC1 | 9.61
CC12CN3CC(C)(CN(C1)C3c1cc(Br)ccc1O)C2O (stereo not given) | 4.22
COc1cccc(-c2csc(C(=O)NCC3CCN(Cc4ccc(C(C)(C)C)cc4)C3)c2)c1 (stereo not given) | 2.46
Cc1[nH]c(C)c(-c2ccc(-c3ccc(OC(F)(F)F)cc3)cc2)c(=O)c1Cl | -2.04
CN(C)CCOc1cc(NC(=O)Nc2ccc3c(c2)CCCC3=O)ccc1I | 4.5
N#Cc1ccc(-c2ccc(C(=O)NCCCCN3CCC(c4ccc5c(c4OCC(N)=O)CCCC5)CC3)cc2)cc1 | 1.1
Cc1cc(-c2cc(Cl)ccc2Cl)no1 | -0.72
Cc1cc(C)n(-c2nc(Nc3cccc(C(F)(F)F)c3)nc(-n3nc(C)cc3C)n2)n1 | -1.11
CCCc1cc(Cc2cnc(N)nc2N)c2cccnc2c1OC | 4.33
CN(C)Cc1ccc(-c2ccc3c(Nc4ccc(Oc5ccccc5)cc4)ccnc3c2)o1 | 2.26
NCCCNc1ccc(-c2ccc(NC(=O)Nc3cc(C(F)(F)F)ccc3F)cc2)cn1 | 1.11
O=C(C1CCCCC1)N1CCOC(CCN2CCC(c3ccccc3)CC2)(c2ccc(Cl)c(Cl)c2)C1 (stereo not given) | 13.5
CN(C)Cc1ccc(-c2cc3ncnc(Nc4ccc(OCc5cccc(F)c5)c(Cl)c4)c3s2)[nH]1 | 1.76
CCCO[C@H](C(=O)OC)[C@@H](CC1Cc2ccccc2C1)C(=O)NCCC1=CCCCC1 | 2.2
CCCN(CCC)C(=O)c1cc(C(=O)N[C@@H](Cc2ccccc2)[C@H](O)CNCc2cccc(C(F)(F)F)c2)cc(N2CCCCS2(=O)=O)c1 | -0.16
Cc1ccc(CNC(=O)[C@H](CCCN)Nc2nc(Nc3ccccc3)ncc2C)cc1 | 1.15
CC(C)CCOc1ccc(NC(=O)c2cccs2)cc1 | 5.27
CCOC(=O)c1c(CCc2ccc(C(F)(F)F)cc2)nc2c(c1-c1ccc(C(=O)N[C@@H](C)c3ccncc3)cc1)C(=O)N1CCC[C@@H]21 | 0.48
Cc1cc(C)cc(OCC(O)CN(CCN2CCOCC2)C(=O)Nc2ccc(Br)cc2)c1 (stereo not given) | 13.4

Structure (SMILES) | inhibition [%]
CCN(CC)CCN(Cc1ccc(-c2ccc(C(F)(F)F)cc2)cc1)C(=O)c1c[nH]c2ccc(Br)cc12 | 2.1
CC(C)[C@H](NC(=O)c1ccc(O)c(-c2ccc(Cl)c(Cl)c2)c1)C(=O)NCCN1CCOCC1 | 4.06
c1cncc(CCNCc2ccc(-c3ccc(CNC4Cc5ccccc5C4)cc3)cc2)c1 | 3.87
N#Cc1ccc(NC2(C(=O)N3CCN(c4cccc(Cl)c4)CC3)CC2)c2ccccc12 | 0.86
CCN(CC)S(=O)(=O)c1ccc(C=CC(=O)Nc2cc(Cl)ccc2N2CCOCC2)cc1 | 5.02
Cc1c(CNCCCNc2nc3ccncc3[nH]2)sc(Br)c1Br | 4.11
N#Cc1ccc(-c2ccc(OCC(O)CN3CCCN(Cc4cccc(O)c4Cl)CC3)cc2)cc1 (stereo not given) | 1.67
C=C[C@H]1CN(CCCCCCC)CC[C@H]1CC(O)Cc1ccnc2cc(O)c(OC)cc12 (stereo not given in full) | 0.32
Clc1ccc2c(Cl)c(CNCCCNc3nc4ccccc4[nH]3)[nH]c2c1 | 1.14
O=C(NCCCN1CCC(N2CCCCC2)CC1)c1ccc2nc(N3CCCCC3)sc2c1 | 8.02
COc1ccc(Cl)cc1N1CCN(CCCNC(=O)c2ccc(-c3nc4cc5ccccc5cc4[nH]3)c(F)c2)CC1 | 1.26
CN1CCC(C(=O)N(Cc2ccc(-c3ccc(CNCCc4ccc(S(C)(=O)=O)cc4)cn3)cc2)C2Cc3ccccc3C2)CC1 | -0.85
CCOc1cccc(C2c3c(oc4ccccc4c3=O)C(=O)N2CCN(CC)CC)c1 (stereo not given) | 3.34
N#Cc1ccccc1S(=O)(=O)N1CCCC(CNC(=O)[C@H](CC2CCCCC2)NC(=O)c2cc3ccccc3s2)C1 (stereo not given in full) | 0.55
NC1CCCN(Cc2cccc(-c3ccc(-c4nc5cc(F)ccc5[nH]4)cc3)c2)C1 (stereo not given) | 3.43
N=C(N)c1ccc(-c2cc3ccc(C(=N)N)cc3[nH]2)cc1 | 52.2
CC(C)Cc1cn(-c2nc(-c3nc4ccccc4[nH]3)cs2)c2ccncc12 | 3.29
NCCCCc1c(-c2ccc(Cl)c(Cl)c2)[nH]c2ccc(Cl)cc12 | -3.34
CN(C)CCNCc1cccc(-c2ccc3c(Nc4ccc(Oc5ccccn5)cc4)ccnc3c2)c1 | 0.21
Cc1ccc(-c2nnc3c4ccccc4c(C)nn23)cc1S(=O)(=O)N1CCN(CCO)CC1 | -0.93
